HCMV antiviral: inhibitors of human cytomegalovirus; HFF cells, HCMV-luciferase reporter, 72 h; stronger effect = lower value; activity change, negative = inhibition, % at 57.5 µM; 410,000 compounds, 4.5% hits; AID 1259415; in the data active = activity change below about -60%; inconclusive = no clear call, values can overlap the other calls; inactive = above about -39%; note: % is set by controls: 0 for no effect and ±100 for the full control effect
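Steps: HFFs plated, 16 h 37C; compounds added; HCMV-luciferase added to MOI 1 PFU/cell; 72 h 37C; OneGlo reagent, 5 min room temperature; luminescence read, normalized to controls.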
Pf growth 96h: P. falciparum growth inhibition at 96 hour, primary screen for plastid delayed-death inhibitors; P. falciparum luciferase reporter growth, 96 h; Potency, µM (titrated, usually from 28.7 µM), for the others: top-dose activity change, negative = inhibition, usual class: inhibitors; 320,000 compounds, 6.9% hits; note: potency is the fitted concentration of half-maximal effect; % is set by controls: 0 for no effect and ±100 for the full control effect
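Compounds incubated with erythrocytes infected by luciferase-expressing P. falciparum (2% hematocrit, 0.05% parasitemia final) for 96 hours, 37 C in 5% CO2. Growth inhibition scored as decreased luciferase luminescence.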
CHX counter: affects cycloheximide protein synthesis inhibition readout, counter-screen; max response, %; cell reporter, cycloheximide protein synthesis inhibition counterscreen; AID 2314; 300,000 compounds, 12% hits; in the data active = max response mostly above about 13%, no sharp cut-off; inactive = mostly below about 14%; note: read at 38.3 µM for the half of the compounds with a filed dose; 0% is about no effect
Pf growth 48h: inhibits P. falciparum growth in the first generation, 48 h | Potency, µM (highest dose often 28.7 µM), for the others: top-dose activity change, negative = inhibition, actives largely listed as inhibitors | P. falciparum luciferase growth in erythrocytes, 48 h | 310,000 compounds, 5.9% hits; note: potency is the fitted concentration of half-maximal effect; % is set by controls: 0 for no effect and ±100 for the full control effect
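Parasite viability was followed by luminescence of a genomically integrated firefly luciferase. Cultures held 0.1% parasitemia at 2% hematocrit (final), incubated under 5% CO2 at 37 C.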
Shiga inhibitor: Shiga toxin inhibition; AID 2315; Vero cells, Shiga toxin protein synthesis inhibition reporter; 290,000 compounds, 9.2% hits; inhibition, % at 38.7 µM; in the data active = inhibition mostly above about 28%, no sharp cut-off; inactive = mostly below about 43%; note: 0% is about no effect
* = called active by the depositor; u = inconclusive; x = no result given; ! = a repeat was not active; [ ] = dose if it differs, or a comment. An excerpt weighted towards active compounds, which were near 20% of everything screened. Unless noted, calls come from the whole dose curve; as a rule, active = well fitted inhibition curve with a large enough effect; inconclusive = small, poorly fitted or top-dose-only effect, or another doubt; inactive = no such curve, though single readings can be large or run the other way.

SMILES | HCMV antiviral | Pf growth 96h | CHX counter | Pf growth 48h | Shiga inhibitor
CN(C(=O)c1ccc2c(c1)S(=O)(=O)N=C1CCCCCN12)c1ccccc1 | 34 | 0% | x | 0% | x
NS(=O)(=O)c1ccc(CCNCc2ccccc2OCc2ccc(F)cc2)cc1 | -67* | u | -4 | 0%[0.00184 µM] | -10
Cc1cc(NC(=O)CSCC(=O)Nc2ccc(Cl)c(C(F)(F)F)c2)no1 | -31 | 22% | x | u | x
O=Cc1cnc(N2CCN(c3ccccc3)CC2)s1 | 14 | -1% | 12 | 16% | 18
COC(=O)c1ccc2nc(-c3ccc(C#N)cc3)c(Cc3ccsc3)n2c1 | 20 | x | x | x | x
CCCCNC(=O)C1CCC(CNc2nc(=S)[nH]c3ccccc23)CC1 (stereo unspecified) | 30 | -35% | -6 | 12% | -12
O=C(COc1ccccc1Cl)Nc1ccc(Cl)cn1 | 184 | 10µM* | 39* | 188% | 63*
Cc1nc(N)sc1C(=O)N/N=C/c1ccccc1[N+](=O)[O-] | 83 | 2% | 36* | 162% | 126*
Cc1cc(C)nc(NC(N)=NC(C)c2ccccc2)n1 (stereo unspecified) | -17 | u | -4 | 15µM* | -11
C=CCn1c(SCC(=O)NCCc2ccccc2)nnc1C1CC1 | 1 | 1% | x | 12% | x
Cc1cccc(CCNC(=O)C2CCCN(c3ncnc4c3nc3n4CCCCC3)C2)c1 (stereo unspecified) | u | 12µM* | -3 | u | 10
C/C(=N\N1CCN(c2ccccc2)CC1)c1cccs1 | u | 34% | 8 | 7% | 39
Cc1ccc(NC(=O)Cc2ccc([N+](=O)[O-])cc2)c(Br)c1 | 39 | -17% | 17 | -15% | 28
O=[N+]([O-])c1cccc2nc3ccccc3c(NCCCn3ccnc3[N+](=O)[O-])c12 | -97* | x | x | x | x
CCC(CC)COC(=O)C1=C(C)NC(=O)NC1c1ccc2c(c1)OCO2 (stereo unspecified) | -22 | 0.93µM* | -3 | 29% | -17
Cc1ccc(C(=O)Nc2nc(-c3cccnc3)cs2)o1 | 26 | 63% | 22 | 34% | 26
COc1cc2c(-c3ccc4cc[nH]c4c3)c(-c3ccc(C#N)cc3)oc(=O)c2cc1OC | -30 | u | x | 9.3µM* | x
CSCCC(NC(=O)c1ccccc1Br)C(=O)NCc1ccc(F)cc1 (stereo unspecified) | -63* | -10% | 8 | -6% | 23
O=C(COCc1cc(-c2ccc(F)cc2)on1)Nc1cc(F)ccc1F | 5 | x | x | x | x
O=C(O)COCc1nc2ccccc2s1 | -10 | 6% | -3 | -47% | -7
O=C(c1cc(-c2ccccc2O)on1)N1CCCCC1 | 44 | x | x | x | x
OC(c1cccc(F)c1)c1ncc(-c2ccc(Oc3ccccc3)cc2)[nH]1 (stereo unspecified) | 17 | x | x | x | x
Cn1c(-c2ccc3c(c2)OCO3)cnc1NCc1cccc(O)c1 | 31 | u | 25* | -4% | 44*
O=C(C[n+]1cc(-c2ccc(Cl)cc2)n2c1CCC2)Nc1nc(-c2ccc(F)cc2)cs1 | -63* | u | -1 | -3% | 12
O=C(NCCOC(=O)c1ccc(Cl)cc1)c1cccnc1 | -20 | 10% | 1 | x | -10
SMILES | HCMV antiviral | Pf growth 96h | CHX counter | Pf growth 48h | Shiga inhibitor
COCc1ccc(-c2c(-c3ccc(OC)cc3)oc(=O)c3cc(OC)c(OC)cc23)cc1 | 68 | x | x | x | x
O=C(C[C@H]1C[C@H](C(=O)N2CCCCC2)[C@@]2(CCc3ccccc3)c3[nH]c4ccc(Cl)cc4c3CCN2C1=O)NCc1cccc(C(F)(F)F)c1 | 5 | x | x | x | x
Cc1ccc(Nc2nc(N)nc(CCl)n2)c(C)c1 | -103* | -13% | 78* | u | 106*
C=CCn1c(SCC(=O)NCC)nnc1-c1cc2c(s1)CCC(CC)C2 (stereo unspecified) | -68* | 13% | 42* | 29% | 94*
[O-][n+]1c2c(nn1-c1ccccc1)/C(=N/O)CCC2 | u | u | 2 | 10% | -4
COc1ccc(OC)c(CCNC(=O)C(C)n2nc(C)c3c(C)n(-c4ccc(C)cc4)nc3c2=O)c1 (stereo unspecified) | -77*! | u | 7 | u | -4
CC(C)NC(=O)COc1ccc(OCc2ccccc2)cc1 | u | 0% | 20* | 4% | 29
Cn1c(=O)c(=O)n(C)c2cc(N3CCCC3)c(NC(=O)c3ccccc3F)cc21 | -9 | x | x | x | x

Screens deposited in PubChem BioAssay by National Center for Advancing Translational Sciences (NCATS).
